# Bioassay records from PubChem BioAssay.
# Only some compounds are listed: those with a hit (about 2.8% of all), similar ones and a draw of the others.
# HIV Env fusion: inhibitors of HIV Env-mediated cell fusion; 1.1% of 360,000 active; inhibition, % at 12.3 µM; HeLa-JRFL Env/CEM21 cell fusion, luciferase;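 active = mean replicate inhibition score of at least 50 and every replicate individually at or above 50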;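 note: 0% = plate neutral controls and 100% = maraviroc near 300 nM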
# Glyco luc inh: blocks N-linked glycosylation in D54 reporter cells; D54 ERlucT glycosylation luciferase reporter, 24 h; percent of 100 nM tunicamycin response; reporter increase, % at 12.5 µM; 0.23% of 360,000 active; AID 588692;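 active = mean luciferase reporter signal, scaled so untreated is 0 and the glycosylation-blocking control 100, at or above a set limit in every replicate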;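 note: luciferase carries N-glycosylation sites so blocking glycosylation raises the light; 0% = median of neutral control wells and 100% = median of 100 nM tunicamycin wells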
# PAX8 inh HTS: inhibitors of PAX8 transcriptional activity in RMG-I cells | 1.2% of 360,000 active | AID 652154 | RMG-I TPO-luciferase reporter, SteadyGlo, 24 h | inhibition, % at 12.6 µM;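 active = mean replicate inhibition at least 60% with every replicate also reaching 60%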;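 note: luciferase light reporting Pax8 driven TPO promoter activity; plate controls were median of neutral control wells for no effect and mitoxantrone controls for full effect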
# EBV LMP1 NFkB: inhibitors of Epstein-Barr LMP1-induced NF-kappaB reporter | LMP1-induced NF-kappaB luciferase reporter cells, luminescence | 0.69% of 350,000 active | inhibition, % at 12.5 µM; in the data active = inhibition above about 41%;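 note: 0% = neutral control wells and 100% = reference inhibitor control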
# NSD2 HMT inh: NSD2 (human) methyltransferase inhibition. O96028. NSD2 peptide methylation, AlphaScreen, 120 min. inhibition, % at 12.5 µM. 0.54% of 310,000 active. AID 743445; in the data active = inhibition above about 50%
# Shn3 inh set2: inhibitors of Schnurri-3 3'UTR reporter in osteoblasts | Clone20 osteoblast Shn3 3'UTR firefly luciferase, 24 h | inhibition, % at 12.5 µM | 0.52% of 360,000 active | AID 588674;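 active = mean inhibition of at least 75% with every replicate also reaching 75%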;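 note: 0% = median of neutral control wells and 100% = pilot-screen positive control compound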
# * = called active by the depositor; ? = inconclusive; · = no result given; [ ] = another dose, or the depositor's remark.
SMILES,HIV Env fusion,Glyco luc inh,PAX8 inh HTS,EBV LMP1 NFkB,NSD2 HMT inh,Shn3 inh set2
O=C(CSC1=Nc2ccccc2C2=NC(Cc3c[nH]c4ccccc34)C(=O)N12)NC1CCCCC1 (stereo not drawn),114*,2,·,22,0,4
COc1cc(NC(=O)c2cc3c(Cl)nc4ccccc4c3s2)cc(OC)c1OC,16,-1,12,34,28,94*
Cc1cccc(-c2ccc([C@H]3[C@H](CO)N4C(=O)CN(C(=O)c5cccnc5)C[C@@H]34)cc2)c1,·,·,-6,·,·,·
O=C(N/N=C/c1ccccn1)c1cc(-c2ccc(Br)cc2)nc2ccccc12,-7,-17,66*,3,0,55
C[C@H](O)C#Cc1cnc2c(c1)C(=O)N([C@H](C)CO)C[C@H](C)[C@@H](CN(C)C(=O)c1ccccc1)O2,-17[16.7 µM],·,·,·,·,·
C[C@H](CO)N1C[C@H](C)[C@H](CN(C)S(=O)(=O)c2ccccc2)Oc2ccc(NC(=O)Nc3cccc4ccccc34)cc2CC1=O,85*[16.7 µM],·,6,·,·,·
COc1ccc2[nH]c3c(=O)n(/N=C/[C@H]4C(C)C=C(C)CC4C)c(=O)[nH]c3c2c1 (stereo partly drawn),-42,0,-2,6,·,1
C[C@@H](NC(=O)C[C@@H]1CC[C@@H](NC(=O)C2CCOCC2)[C@H](CO)O1)c1ccccc1,-6[16.7 µM],·,0,·,·,·
CCCNC(=O)N(C)C[C@H]1Oc2ncc(-c3ccncc3)cc2C(=O)N([C@@H](C)CO)C[C@H]1C,5[16.7 µM],·,·,·,·,·
Cn1nnnc1Sc1ncnc2scc(-c3ccc(C(F)(F)F)cc3)c12,-33,-21,77*,-4,·,66
O=C(NNC(=O)C(c1ccccc1)c1ccccc1)c1ccccn1,74*,5,51,26,-1,93*
Cc1ccc(S(=O)(=O)CC(N)=O)cc1,·,1,·,-8,-1,-13
COc1ccc(/C=C2/C(=O)N(c3ccccc3)N=C2C)cc1,·,3,·,·,12,-9
C/C=C/c1cnc2c(c1)C(=O)N([C@@H](C)CO)C[C@@H](C)[C@H](CN(C)Cc1ccc(F)cc1)O2,-17[16.7 µM],·,0,·,·,·
Nc1nc(N)c(N=Nc2ccc(S(N)(=O)=O)cc2)c(=O)[nH]1,7,1,-11,10,-1,3
C[C@@H]1CN([C@@H](C)CO)C(=O)Cc2cc(NC(=O)Cc3cn(C)c4ccccc34)ccc2O[C@H]1CN(C)Cc1ccc(Oc2ccccc2)cc1,-10[16.7 µM],·,86*,·,·,·
CCN1CCN(Cc2ccc(NC(=O)c3ccc(C)c(NC(=O)c4cccc(-c5cn[nH]c(=O)c5)c4)c3)cc2C(F)(F)F)CC1,·,-4,·,61*,·,7
Cn1cc(CN2CCCC(CNC(=O)c3ccc4c(c3)OCO4)C2)c2ccccc21 (stereo not drawn),56*,1,13,7,-1,14
NC(=O)c1cc(N)ccc1N1CCCC1,-7,0,7,4,51*,14
COc1ccc2c(C)nc(Nc3nc(-c4ccccc4)cc(=O)[nH]3)nc2c1,-29,94*,95*,-143,·,-97
CN1/C(=C/C=C(/C#N)C(N)=O)C(C)(C)c2ccccc21,·,26*,·,-7,0,-8
CCOC1CCCC(n2cnc3c(=S)nc[nH]c32)O1 (stereo not drawn),6,3,83*,0,-1,2
O=C(c1cc(COc2ccc3c(c2)CCCC3)on1)N1CCCC1,-62,-4,-242,73*,0,-40
O=C(N[C@@H]1CC[C@@H](CCNS(=O)(=O)c2ccc(F)cc2)O[C@@H]1CO)c1cnccn1,-26[16.7 µM],·,3,·,·,·
CC(C)NC(=O)N(C)C[C@@H]1Oc2ccc(NS(C)(=O)=O)cc2C(=O)N([C@@H](C)CO)C[C@@H]1C,20[16.7 µM],·,-28,·,·,·
C[C@@H]1CN([C@@H](C)CO)C(=O)Cc2cc(NC(=O)Cn3cnnn3)ccc2O[C@@H]1CN(C)C(=O)NC1CCCCC1,9[16.7 µM],·,-33,·,·,·
O=C(C[C@@H]1C[C@@H]2c3cc(NS(=O)(=O)c4ccc(F)cc4)ccc3O[C@@H]2[C@@H](CO)O1)NCc1ccccc1,7[16.7 µM],·,17,·,·,·
COc1ccc(NC(=O)Nc2ccc3c(c2)C(=O)N([C@@H](C)CO)C[C@@H](C)[C@@H](CN(C)Cc2ccc(C(F)(F)F)cc2)O3)cc1,?,·,105*,·,·,·
